Test results taken from ChEMBL document CHEMBL1961873, “Compounds: GSK PKIS; Assays: Nanosyn kinase panel” (2012).

What was measured:
[1] = biological target: Tyrosine-protein kinase Fyn (Homo sapiens) (UniProt P06241); details: at 1 µM
[2] = biological target: Tyrosine-protein kinase HCK (Homo sapiens) (UniProt P08631); details: at 0.1 µM
[3] = biological target: Tyrosine-protein kinase HCK (Homo sapiens) (UniProt P08631); details: at 1 µM
[4] = biological target: Insulin-like growth factor 1 receptor (Homo sapiens) (UniProt P08069); details: at 1 µM
Chain of Insulin-like growth factor 1 receptor (Homo sapiens) (P08069 31-736 limits assumed): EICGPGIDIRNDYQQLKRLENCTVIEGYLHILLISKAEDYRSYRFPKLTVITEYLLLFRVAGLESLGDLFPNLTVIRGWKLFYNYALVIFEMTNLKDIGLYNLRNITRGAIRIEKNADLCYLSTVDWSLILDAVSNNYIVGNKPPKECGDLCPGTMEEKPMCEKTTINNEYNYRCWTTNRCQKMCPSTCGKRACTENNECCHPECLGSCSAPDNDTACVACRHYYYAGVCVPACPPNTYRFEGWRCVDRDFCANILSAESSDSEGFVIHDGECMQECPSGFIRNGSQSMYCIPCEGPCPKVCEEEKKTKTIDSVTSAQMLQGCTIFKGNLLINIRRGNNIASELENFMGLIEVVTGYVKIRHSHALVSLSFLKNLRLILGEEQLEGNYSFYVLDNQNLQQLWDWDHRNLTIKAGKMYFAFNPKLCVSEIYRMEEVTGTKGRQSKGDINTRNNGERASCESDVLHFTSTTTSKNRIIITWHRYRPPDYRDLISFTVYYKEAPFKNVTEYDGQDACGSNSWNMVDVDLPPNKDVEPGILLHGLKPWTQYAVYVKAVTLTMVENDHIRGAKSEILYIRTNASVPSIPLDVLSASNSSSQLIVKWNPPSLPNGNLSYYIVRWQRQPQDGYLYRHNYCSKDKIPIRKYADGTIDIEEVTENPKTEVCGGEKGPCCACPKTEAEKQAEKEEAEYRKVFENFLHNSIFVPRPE
Chain of Insulin-like growth factor 1 receptor (Homo sapiens) (P08069 741-1367 limits assumed): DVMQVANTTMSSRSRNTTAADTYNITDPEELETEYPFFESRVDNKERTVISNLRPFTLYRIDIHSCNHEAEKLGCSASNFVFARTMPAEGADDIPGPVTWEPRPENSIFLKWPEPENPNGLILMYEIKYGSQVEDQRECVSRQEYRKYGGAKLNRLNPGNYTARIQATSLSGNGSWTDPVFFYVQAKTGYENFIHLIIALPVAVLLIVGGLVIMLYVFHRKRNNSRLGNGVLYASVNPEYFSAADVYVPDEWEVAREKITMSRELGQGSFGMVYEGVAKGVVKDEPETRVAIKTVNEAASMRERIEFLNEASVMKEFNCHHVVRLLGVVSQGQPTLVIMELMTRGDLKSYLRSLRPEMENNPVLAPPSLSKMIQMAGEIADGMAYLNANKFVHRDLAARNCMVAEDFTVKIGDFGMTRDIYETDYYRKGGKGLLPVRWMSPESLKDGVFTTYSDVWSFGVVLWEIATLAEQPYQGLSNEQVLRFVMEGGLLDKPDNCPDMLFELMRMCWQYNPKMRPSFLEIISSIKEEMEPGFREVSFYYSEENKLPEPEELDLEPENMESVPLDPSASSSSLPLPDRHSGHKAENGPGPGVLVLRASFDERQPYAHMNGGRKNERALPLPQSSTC

[5] = biological target: Insulin receptor (Homo sapiens) (UniProt P06213); details: at 0.1 µM
Chain of Insulin receptor (Homo sapiens) (P06213 28-758 limits assumed): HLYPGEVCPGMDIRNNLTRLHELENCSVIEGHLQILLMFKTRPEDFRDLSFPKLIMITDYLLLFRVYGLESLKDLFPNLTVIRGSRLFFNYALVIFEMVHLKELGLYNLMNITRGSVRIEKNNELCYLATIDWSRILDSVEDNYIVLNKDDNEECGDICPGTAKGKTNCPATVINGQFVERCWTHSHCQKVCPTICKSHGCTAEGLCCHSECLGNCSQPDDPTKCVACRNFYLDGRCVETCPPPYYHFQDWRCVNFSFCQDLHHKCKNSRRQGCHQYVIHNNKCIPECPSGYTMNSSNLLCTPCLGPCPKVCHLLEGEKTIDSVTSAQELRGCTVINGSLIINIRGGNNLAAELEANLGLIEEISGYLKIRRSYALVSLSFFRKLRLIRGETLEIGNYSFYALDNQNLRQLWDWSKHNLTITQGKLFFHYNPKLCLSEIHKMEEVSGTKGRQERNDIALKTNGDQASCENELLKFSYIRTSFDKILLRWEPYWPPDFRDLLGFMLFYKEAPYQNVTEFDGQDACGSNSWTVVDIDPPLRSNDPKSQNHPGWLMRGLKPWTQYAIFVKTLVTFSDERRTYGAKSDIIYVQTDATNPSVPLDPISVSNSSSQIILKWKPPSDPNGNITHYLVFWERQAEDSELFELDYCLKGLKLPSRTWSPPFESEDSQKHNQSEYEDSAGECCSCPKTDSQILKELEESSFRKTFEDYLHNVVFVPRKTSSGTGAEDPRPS
Chain of Insulin receptor (Homo sapiens) (P06213 763-1382 limits assumed): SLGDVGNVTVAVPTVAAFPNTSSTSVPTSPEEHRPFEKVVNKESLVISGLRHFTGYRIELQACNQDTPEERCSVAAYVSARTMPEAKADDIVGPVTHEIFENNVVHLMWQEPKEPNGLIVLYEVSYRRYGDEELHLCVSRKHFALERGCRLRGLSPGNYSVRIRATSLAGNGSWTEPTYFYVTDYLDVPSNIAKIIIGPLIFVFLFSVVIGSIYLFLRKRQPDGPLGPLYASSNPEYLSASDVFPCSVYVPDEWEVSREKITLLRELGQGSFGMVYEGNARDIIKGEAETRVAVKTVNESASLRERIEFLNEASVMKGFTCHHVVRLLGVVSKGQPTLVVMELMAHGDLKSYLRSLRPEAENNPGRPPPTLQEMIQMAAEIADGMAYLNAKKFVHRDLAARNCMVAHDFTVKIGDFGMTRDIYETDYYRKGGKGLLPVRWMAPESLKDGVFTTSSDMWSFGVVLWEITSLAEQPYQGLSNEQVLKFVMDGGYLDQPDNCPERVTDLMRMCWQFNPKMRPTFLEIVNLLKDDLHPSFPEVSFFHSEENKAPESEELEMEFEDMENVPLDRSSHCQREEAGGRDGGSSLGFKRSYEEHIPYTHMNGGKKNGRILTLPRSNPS

[6] = biological target: Insulin receptor (Homo sapiens) (UniProt P06213); details: at 1 µM
[7] = biological target: Insulin receptor-related protein (Homo sapiens) (UniProt P14616); details: at 0.1 µM
Chain of Insulin receptor-related protein (Homo sapiens) (P14616 27-742 limits assumed): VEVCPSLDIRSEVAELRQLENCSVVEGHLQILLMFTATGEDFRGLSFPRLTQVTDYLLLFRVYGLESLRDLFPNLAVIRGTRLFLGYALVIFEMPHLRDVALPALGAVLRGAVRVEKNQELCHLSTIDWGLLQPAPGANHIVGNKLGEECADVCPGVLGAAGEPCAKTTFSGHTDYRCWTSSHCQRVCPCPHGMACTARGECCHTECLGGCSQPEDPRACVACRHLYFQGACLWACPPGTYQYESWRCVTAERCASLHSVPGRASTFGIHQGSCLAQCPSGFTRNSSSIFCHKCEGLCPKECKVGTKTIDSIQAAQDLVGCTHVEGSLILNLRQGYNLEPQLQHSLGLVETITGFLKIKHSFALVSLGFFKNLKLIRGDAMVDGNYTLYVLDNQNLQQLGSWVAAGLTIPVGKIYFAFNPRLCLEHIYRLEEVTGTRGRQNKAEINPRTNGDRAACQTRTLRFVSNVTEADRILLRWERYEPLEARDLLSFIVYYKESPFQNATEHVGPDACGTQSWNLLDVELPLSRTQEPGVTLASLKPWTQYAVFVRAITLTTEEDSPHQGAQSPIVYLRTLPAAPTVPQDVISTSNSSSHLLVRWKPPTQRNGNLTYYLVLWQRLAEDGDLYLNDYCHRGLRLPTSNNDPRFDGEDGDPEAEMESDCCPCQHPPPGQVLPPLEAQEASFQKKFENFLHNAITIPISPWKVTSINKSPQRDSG
Chain of Insulin receptor-related protein (Homo sapiens) (P14616 747-1297 limits assumed): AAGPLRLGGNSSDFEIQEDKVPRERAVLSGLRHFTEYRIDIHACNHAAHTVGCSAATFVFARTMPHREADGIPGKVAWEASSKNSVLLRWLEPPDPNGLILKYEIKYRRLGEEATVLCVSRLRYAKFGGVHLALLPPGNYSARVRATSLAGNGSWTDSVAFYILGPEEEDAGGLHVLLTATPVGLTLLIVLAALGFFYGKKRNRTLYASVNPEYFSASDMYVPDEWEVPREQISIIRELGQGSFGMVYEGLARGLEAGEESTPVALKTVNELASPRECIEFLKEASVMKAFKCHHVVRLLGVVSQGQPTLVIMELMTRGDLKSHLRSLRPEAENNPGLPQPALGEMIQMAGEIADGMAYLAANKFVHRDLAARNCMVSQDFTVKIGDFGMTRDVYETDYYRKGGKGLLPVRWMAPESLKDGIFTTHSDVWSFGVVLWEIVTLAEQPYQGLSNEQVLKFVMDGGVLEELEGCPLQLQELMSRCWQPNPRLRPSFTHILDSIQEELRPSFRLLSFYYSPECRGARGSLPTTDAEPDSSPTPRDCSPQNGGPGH

[8] = biological target: Insulin receptor-related protein (Homo sapiens) (UniProt P14616); details: at 1 µM
[9] = biological target: T1, Tyrosine-protein kinase ITK/TSK (Homo sapiens) (UniProt Q08881); details: at 0.1 µM;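 note: mean percent inhibition of ITK from the GSK PKIS screen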
T1 sequence (whole entry): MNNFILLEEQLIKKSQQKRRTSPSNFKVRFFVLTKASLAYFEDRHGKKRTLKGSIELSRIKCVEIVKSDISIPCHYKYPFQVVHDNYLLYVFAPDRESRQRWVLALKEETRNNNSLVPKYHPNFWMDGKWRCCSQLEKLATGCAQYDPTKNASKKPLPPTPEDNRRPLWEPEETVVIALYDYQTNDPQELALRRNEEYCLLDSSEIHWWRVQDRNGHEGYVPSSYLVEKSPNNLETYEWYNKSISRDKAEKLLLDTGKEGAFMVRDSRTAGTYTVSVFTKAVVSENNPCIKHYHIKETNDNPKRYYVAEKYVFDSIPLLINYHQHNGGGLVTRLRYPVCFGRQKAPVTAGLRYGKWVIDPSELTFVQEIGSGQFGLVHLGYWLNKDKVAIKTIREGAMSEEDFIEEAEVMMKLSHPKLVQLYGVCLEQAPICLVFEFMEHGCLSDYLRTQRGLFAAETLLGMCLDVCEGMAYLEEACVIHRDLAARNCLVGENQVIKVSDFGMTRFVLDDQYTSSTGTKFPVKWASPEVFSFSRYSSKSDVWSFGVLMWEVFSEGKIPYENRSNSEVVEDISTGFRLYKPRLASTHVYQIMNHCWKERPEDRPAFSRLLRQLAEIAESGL

[10] = biological target: Insulin-like growth factor 1 receptor (Homo sapiens) (UniProt P08069); details: at 0.1 µM

Chain of Tyrosine-protein kinase HCK (Homo sapiens) (P08631 2-526 limits assumed): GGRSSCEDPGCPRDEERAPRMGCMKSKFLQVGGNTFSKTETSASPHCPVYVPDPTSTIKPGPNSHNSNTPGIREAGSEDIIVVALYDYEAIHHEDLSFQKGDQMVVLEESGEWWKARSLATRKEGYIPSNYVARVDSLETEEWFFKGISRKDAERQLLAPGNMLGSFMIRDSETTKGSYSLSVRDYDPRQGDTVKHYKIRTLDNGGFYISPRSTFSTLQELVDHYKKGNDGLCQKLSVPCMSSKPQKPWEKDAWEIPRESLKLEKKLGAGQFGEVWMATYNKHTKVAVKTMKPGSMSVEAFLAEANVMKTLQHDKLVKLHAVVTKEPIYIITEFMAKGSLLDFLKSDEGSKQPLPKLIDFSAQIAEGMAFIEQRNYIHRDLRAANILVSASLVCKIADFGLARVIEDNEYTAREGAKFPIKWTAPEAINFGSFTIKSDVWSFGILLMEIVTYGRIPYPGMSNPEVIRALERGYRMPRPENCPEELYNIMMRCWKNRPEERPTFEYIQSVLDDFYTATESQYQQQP
Chain of Tyrosine-protein kinase Fyn (Homo sapiens) (P06241 2-537 limits assumed): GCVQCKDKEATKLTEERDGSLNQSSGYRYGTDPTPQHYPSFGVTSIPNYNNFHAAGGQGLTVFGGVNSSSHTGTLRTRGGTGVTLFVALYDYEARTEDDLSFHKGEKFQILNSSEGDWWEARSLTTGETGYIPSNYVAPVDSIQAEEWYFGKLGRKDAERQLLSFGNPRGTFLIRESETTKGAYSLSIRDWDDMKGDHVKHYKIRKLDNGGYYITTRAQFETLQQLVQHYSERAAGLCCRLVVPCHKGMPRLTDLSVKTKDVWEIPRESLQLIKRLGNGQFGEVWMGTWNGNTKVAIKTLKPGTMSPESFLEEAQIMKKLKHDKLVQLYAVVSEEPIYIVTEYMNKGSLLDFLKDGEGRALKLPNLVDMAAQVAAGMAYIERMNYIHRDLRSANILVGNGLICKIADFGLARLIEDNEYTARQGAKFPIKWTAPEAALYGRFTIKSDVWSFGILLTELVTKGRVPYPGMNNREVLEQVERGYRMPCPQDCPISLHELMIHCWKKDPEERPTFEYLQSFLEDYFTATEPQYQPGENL

Row | Compound | inhibition [1] | inhibition [2] | inhibition [3] | inhibition [4] | inhibition [5] | inhibition [6] | inhibition [7] | inhibition [8] | inhibition [9] | inhibition [10]
1 | Fc1ccc(-c2ncn(C3CCNCC3)c2-c2ccnc(Oc3ccc(F)c(F)c3)n2)cc1 | -4.44% | 5.11% | 4.68% | -4.9% | -2.06% | 0.24% | 3.04% | 2.75% | -3.95% | –
2 | CS(=O)(=O)CCNCc1ccc(-c2ccc3ncnc(Nc4ccc(OCc5ccccc5)c(Br)c4)c3c2)o1 | 1.37% | 7.33% | 10.2% | -5.4% | 2.87% | 1.17% | 2.56% | 2.95% | -4.12% | –
3 | COc1ccc(-c2ccc3c(NC(=O)C4CC4)n[nH]c3n2)cc1 | 4% | -0.93% | 5.16% | 0.43% | 1.07% | 3.1% | 0.55% | 0.43% | 0.61% | 1.17%
4 | O=C(Nc1n[nH]c2nc(-c3ccco3)ccc12)C1CC1 | 1.67% | 3.22% | 7.96% | 2.33% | -3.11% | 0.45% | 1.25% | 0.79% | 1.08% | 1.21%
5 | Fc1ccc(-c2ncn(C3CCNCC3)c2-c2ccnc(Oc3ccc4c(c3)OCO4)n2)cc1 | 3.17% | 6.2% | 10.9% | 2.16% | 2.85% | 3.42% | 3.09% | 3.51% | 1.6% | 0.4%
6 | COc1cc(Nc2ncc3c(C)nc(-c4cccc(C(F)(F)F)c4)n3n2)cc(OC)c1OC | 39.7% | 6.2% | 22.6% | 5.74% | 5.92% | 8.95% | 1.64% | 3.39% | 2.02% | 2.62%
7 | COc1cc(Nc2ncc3c(C)nc(-c4cccc(Oc5ccccc5)c4)n3n2)cc(OC)c1OC | 8.45% | 3.59% | 5.25% | 5.13% | 5.22% | 8.16% | 2.99% | 3.66% | 0.96% | 3.82%
8 | NC(=O)Cc1ccccc1Oc1nccc(-c2c(-c3ccc(F)cc3)ncn2C2CCNCC2)n1 | 2.13% | 2.65% | 5.75% | 3.6% | 5.96% | 6.34% | 0.84% | 1.69% | 1.33% | 3.37%
9 | CN1CCN(CCCNc2nc3ccc(Oc4ccc(NC(=O)Nc5cc(C(F)(F)F)ccc5F)cc4)cc3[nH]2)CC1 | -1.88% | 4.66% | 9.14% | -7.78% | -3.22% | – | 1.22% | 0.55% | -2.06% | -9.82%
10 | Clc1ccc(CNc2nccc(-c3cnn4ncccc34)n2)cc1 | 0.07% | 5.97% | 5.79% | – | 0.04% | 1.97% | 2.17% | 2.19% | 0% | 2.48%
11 | Nc1nccc(-c2c(-c3ccc(F)cc3)ncn2C2CCC(O)CC2)n1 (stereo not drawn) | 6.58% | 1.96% | 12.7% | -1.17% | 0.89% | -0.36% | -0.97% | -2.71% | -0.36% | -1.46%
12 | Fc1ccc(-c2c(-c3ccncc3)nc3n2CCS3)cc1 | 0.5% | 2.36% | 4.87% | -5.03% | 5.99% | 6.13% | 0.59% | 0.48% | -2.9% | -4.27%
13 | COc1ccc2ncn(-c3cc(O[C@H](C)c4ccccc4Cl)c(C(N)=O)s3)c2c1 | -3.05% | 5.34% | 5.31% | -6.53% | 0.89% | 3.79% | 2.92% | 3.51% | -4.15% | –
14 | O=C1NC(=O)C(c2cccc(Cl)c2)=C1Nc1ccc(Cl)c(C(=O)O)c1 | 6.23% | 3.57% | 3.65% | 3.35% | 4.57% | 7.53% | 1.75% | 1.42% | 1.1% | 2.14%
15 | C#Cc1cccc(Nc2ncnc3ccc(OCCCCNCCS(C)(=O)=O)cc23)c1 | 2.18% | 11.1% | 20.5% | -2.48% | 8.82% | 4.34% | 2.65% | 2.49% | -1.95% | -0.58%
16 | CCc1nccc2c1nc(-c1nonc1N)n2CC | 0.11% | 11.6% | 16.3% | 2.4% | 0.64% | 0.74% | -0.83% | -1.07% | 0.88% | -0.66%
17 | NC(=O)c1cc(-c2ccncc2)cc(-c2ccccc2)c1N | 37.6% | 12.1% | 43.7% | 5.9% | 6.28% | 6.25% | 2.11% | 1.56% | 1.61% | 5.73%

Row | Compound | inhibition [1] | inhibition [2] | inhibition [3] | inhibition [4] | inhibition [5] | inhibition [6] | inhibition [7] | inhibition [8] | inhibition [9] | inhibition [10]
18 | C[C@@H](Oc1cc(-n2cnc3ccc(OCC4CCN(C)CC4)cc32)sc1C(N)=O)c1ccccc1Cl | 15.3% | 8.11% | 29.6% | 7.27% | 6.64% | 8.87% | 2.3% | 3.31% | 2.76% | 6.33%
19 | O=C1Nc2ccc(I)cc2C1=Cc1cc(Br)c(O)c(Br)c1 | 6.7% | 6.42% | 8.5% | 2.95% | 6.33% | 5.95% | 0.52% | 2.5% | 1.48% | 5.43%
20 | CNC(=O)c1cncc(/C=C/c2c(C)cccc2C)c1 | 29.6% | 17.2% | 58.9% | -5.13% | 0.95% | 4.95% | 2.26% | 1.08% | -3.14% | -3.76%
21 | COC(=O)Nc1nc2ccc(Sc3ccc(NC(=O)Nc4cc(C(F)(F)F)ccc4F)cc3)cc2[nH]1 | 3.27% | 39.5% | 14.4% | 6.91% | 2.28% | -0.75% | 1.45% | -0.55% | 0.19% | 10.6%
22 | CN(C)CCCNc1nccc(-c2c(-c3ccc(F)cc3)nn3cc(C(F)(F)F)ccc23)n1 | 0.28% | 3.12% | 7.89% | -5.52% | 0.53% | -0.49% | 2.55% | 0.73% | -2.44% | -7.12%
23 | NS(=O)(=O)c1ccc(N/N=C2\C(=O)Nc3ccc(C(=O)NCCCn4ccnc4)cc32)cc1 | 19.2% | 5.3% | 17.8% | 3.17% | 6.3% | 6.66% | 2.1% | 3.71% | 1.19% | 2.13%
24 | CCS(=O)(=O)c1ccc(OC)c(Nc2ncc(-c3cccc(-c4ccccc4F)c3)o2)c1 | 85.6% | 16.9% | 64.4% | 3.39% | 2.01% | 1.9% | -1.45% | -0.35% | 0.42% | 2.3%
25 | FC(F)(F)c1cccc(Nc2nccc(-c3cnn4nc(-c5ccccc5)ccc34)n2)c1 | 7.18% | 1.72% | 6.11% | -1.43% | -2.61% | 1.45% | 0.93% | 0.27% | -0.41% | -1.86%
26 | Fc1ccc(-c2ncn(CCCN3CCOCC3)c2-c2ccncc2)cc1 | -2.27% | -1.42% | 2.38% | -1.55% | -0.34% | 0.12% | -0.04% | 0.12% | 0.83% | 2.24%
27 | COc1cccc(/C=N/Nc2ncnc3c2cnn3-c2cccc(OC)c2)c1 | 7.98% | 4.96% | 6.95% | 1.32% | 6.27% | 3.35% | 1.18% | 1.31% | 0.35% | 2.01%
28 | NS(=O)(=O)c1ccc(N/N=C2\C(=O)Nc3ccc(-c4cnco4)cc32)cc1 | 7.81% | 5.08% | 23.3% | -2.26% | 1.72% | 7.36% | -1.08% | 0.6% | -3.91% | –
29 | COc1cc(Nc2ncc(-c3ccccc3)o2)cc(OC)c1OC | 37.5% | 3.3% | 31.2% | 2.07% | 4.48% | -0.22% | -2.58% | -1.95% | -0.21% | 1.91%
30 | COc1cccc(-n2cnc3c(N/N=C/c4ccncc4)ncnc32)c1 | 25.6% | 0.9% | 16.3% | -8.19% | -2.78% | -4.12% | 1% | 0.57% | -2.76% | –
31 | Cc1ccc(C(=O)NC(C)C)cc1-c1ccc(C(=O)NCC2CC2)cc1 | 0.91% | -3.59% | -1.19% | -3.34% | -1.9% | -4.51% | -4.15% | -4.41% | -1.4% | -3.27%
32 | O=C(Nc1n[nH]c2cc(-c3ccccc3)ccc12)C1CC1 | 5.27% | 8.61% | 15.8% | 11.2% | 3.96% | 5.84% | 2.53% | 0.58% | 1.56% | 10.5%
33 | CN(c1ccc(NC(=O)Nc2c(Cl)cccc2Cl)cc1)c1ccnc(Nc2cccc(CS(C)(=O)=O)c2)n1 | 12.4% | 22.5% | 48.9% | 4.63% | 1.49% | 3.45% | 2.73% | 4.71% | 54.1% | 5.47%
34 | NS(=O)(=O)c1ccc(Nc2cc(-c3ccc(O)c(F)c3)n[nH]2)cc1 | 9.16% | 0.38% | 11.1% | -0.67% | -3.62% | 2.77% | -4.66% | -2.36% | 0.74% | -1.39%
